Reference: the OligoGym collection

Each sequence was assayed against MAFG (assay: pooled miR-30 sensor sort-seq; sequence = guide strand). Details: shRNA.
TTCTATTATACTTTCTTCCCTT gave a sensor-assay potency score (higher = more potent) of -0.191.
Work on TTTAGCAATAAATACTGCGCAG yielded a sensor-assay potency score (higher = more potent) of -0.617.
Sequence TATATAAAAACTAAACTCCAAC has a sensor-assay potency score (higher = more potent) of -1.06.
TATAATTAATTTAATAACTTTG showed a sensor-assay potency score (higher = more potent) of -0.864.
Sequence ATAATGTCTGATAACTCTGTGT has a sensor-assay potency score (higher = more potent) of -0.547.
Sequence TCGAGCTCCAGCTTCATGCTGG has a sensor-assay potency score (higher = more potent) of -0.0457.
TTATATATCACAAACATACACT showed a sensor-assay potency score (higher = more potent) of -0.989.
Work on TTTATCGGGGACACACTCTAGC yielded a sensor-assay potency score (higher = more potent) of -0.0679.
In the case of TAGATCTTTAATAACCTCCATC, the sensor-assay potency score (higher = more potent) is reported as -0.748.
TTTACTATTGTGATGACGCTGG was tested, and the sensor-assay potency score (higher = more potent) was 0.761.
TTAGCAATAAATACTGCGCAGG was tested, and the sensor-assay potency score (higher = more potent) was -0.418.
For TACTATTGTGATGACGCTGGTG, the sensor-assay potency score (higher = more potent) was 0.19.

Each sequence was assayed against MAF in the same assay as above. Details: shRNA.
AACTTCTCGTATTTCTCCTTGT was tested, and the sensor-assay potency score (higher = more potent) was -0.264.
Sequence TTTCAGGGTCCGCCTCTTCTGC has a sensor-assay potency score (higher = more potent) of -1.55.
Sequence TGCTGCACCCTCTTGAAGCGGC has a sensor-assay potency score (higher = more potent) of -0.694.
TCATCCAGTAGTAGTCTTCCAG showed a sensor-assay potency score (higher = more potent) of -0.918.
Work on TTTTCTCGGAAGCCGCTGCTCA yielded a sensor-assay potency score (higher = more potent) of -0.816.
TAGCCGGTCATCCAGTAGTAGT gave a sensor-assay potency score (higher = more potent) of -1.7.
For TTCAGCTCGCGCACAGACATGG, the sensor-assay potency score (higher = more potent) was -0.726.
TTGAGGTGGTCGACTTGCTGCA was tested, and the sensor-assay potency score (higher = more potent) was -0.511.
TCCCTCTCGCGCACCAGCCTGG was tested, and the sensor-assay potency score (higher = more potent) was -1.61.
TCGACTTGCTGCAGCAGCTGGT gave a sensor-assay potency score (higher = more potent) of -0.659.

The sequences below were run against MAGEA2B in the same assay as above. Details: shRNA.
In the case of AAATGTGAGGTTCTCCACCGAT, the sensor-assay potency score (higher = more potent) is reported as -0.397.
TTAGTGTATGGTGCAGGACTTT showed a sensor-assay potency score (higher = more potent) of -1.05.
Work on TAGTGTATGGTGCAGGACTTTC yielded a sensor-assay potency score (higher = more potent) of -1.11.
